Results published in PubChem BioAssay (NCI).
Compounds without any hit were thinned out: in the full panel of roughly 83,000, 20% have a hit.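 Growth was measured after 48 h exposure to one concentration of compound in 96-well plates. Values under 10 count as active.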 Unmarked numbers belong to inactive results. Calls of active or inactive are those of the source.

Assays:
Experiment in all cases: NCI-60 one-dose screen, 48 h (100 = growth as untreated, 0 = no growth, -100 = all killed)
K-562 leukemia = conditions: 10 µM unless noted
MALME-3M melanoma = conditions: 10 µM unless noted
RXF 393 renal = conditions: 10 µM unless noted
SF-295 CNS = conditions: 10 µM unless noted
M14 melanoma = conditions: 10 µM unless noted
SNB-19 CNS = conditions: 10 µM unless noted
U251 CNS = conditions: 10 µM unless noted
SK-MEL-2 melanoma = conditions: 10 µM unless noted
A498 renal = conditions: 10 µM unless noted
HL-60(TB) leukemia = conditions: 10 µM unless noted
CCRF-CEM leukemia = conditions: 10 µM unless noted
SR leukemia = conditions: 10 µM
OVCAR-8 ovarian = conditions: 10 µM unless noted
OVCAR-5 ovarian = conditions: 10 µM unless noted
OVCAR-4 ovarian = conditions: 10 µM unless noted
IGROV1 ovarian = conditions: 10 µM
MDA-MB-435 melanoma = conditions: 10 µM unless noted
SNB-75 CNS = conditions: 10 µM unless noted
BT-549 breast = conditions: 10 µM
SK-OV-3 ovarian = conditions: 10 µM unless noted

Structure (SMILES)	growth (K-562 leukemia)	growth (MALME-3M melanoma)	growth (RXF 393 renal)	growth (SF-295 CNS)	growth (M14 melanoma)	growth (SNB-19 CNS)	growth (U251 CNS)	growth (SK-MEL-2 melanoma)	growth (A498 renal)	growth (HL-60(TB) leukemia)	growth (CCRF-CEM leukemia)	growth (SR leukemia)	growth (OVCAR-8 ovarian)	growth (OVCAR-5 ovarian)	growth (OVCAR-4 ovarian)	growth (IGROV1 ovarian)	growth (MDA-MB-435 melanoma)	growth (SNB-75 CNS)	growth (BT-549 breast)	growth (SK-OV-3 ovarian)
C#CC1(O)CCC2(C)C(CCC3C4CCC(=O)C4(C)CCC32)C1 (stereo unspecified)	92.6%	103%	110%	94.1%	102%	95%	93.9%	92%	98.2%	93.5%	91.2%	94.5%	97.6%	99.8%	95.8%	104%	101%	–	–	–
CN=C(NN)NN	113%	103%	109%	102%	105%	121%	98.5%	109%	92.4%	119%	87.2%	94.8%	99.3%	111%	117%	112%	–	98%	106%	–
COc1cc(C2CC(=O)Nc3nc(N)[se]c32)cc(OC)c1OC (stereo unspecified)	83.9%	105%	116%	7.05% (active)	115%	52.1%	29.8%	89.2%	82.8%	89.1%	96%	65.8%	58.8%	–	105%	62%	–	98.9%	130%	101%
O=S(=O)(c1ccc(Cl)cc1)C(Cl)(Cl)Cl	19.6%	9.32% (active)	-5.22% (active)	78.2%	8.38% (active)	82.9%	52.1%	25.1%	56.4%	1.02% (active)	25.3%	15.1%	–	78.9%	61.6%	33.6%	-14.8% (active)	39.6%	34.1%	84.9%
COC(=O)C[Se]C(=O)c1ccccc1OC(C)=O	79%	69.9%	78.9%	53.3%	–	83.9%	66.3%	87.4%	–	-4.01% (active)	76.6%	20.7%	45.4%	38.6%	54.4%	52%	87.9%	–	71.9%	221%
Nc1c(Br)cc([N+](=O)[O-])cc1[N+](=O)[O-]	104%	–	106%	105%	113%	102%	101%	138%	92.8%	67.8%	118%	111%	98%	106%	107%	–	112%	99.2%	110%	107%
CC(C)(O)/C=C/C(=O)[C@](C)(O)[C@H]1[C@H](O)C[C@@]2(C)[C@@H]3CC=C4[C@@H](C=C(O)C(=O)C4(C)C)[C@]3(C)C(=O)C[C@]12C	-32.4% (active)	-66.5% (active)	0.503% (active)	-43.2% (active)	-75.3% (active)	-53.1% (active)	-77.5% (active)	-43.6% (active)	-79.8% (active)	-38.9% (active)	-29.1% (active)	-7.28% (active)	–	-3.44% (active)	-45.9% (active)	-70.3% (active)	-52.1% (active)	-86.6% (active)	-60.1% (active)	5.63% (active)
O=C(CCF)c1ccc(O)cc1	98.9%	108%	109%	100%	106%	96.2%	106%	105%	–	99.2%	95%	96%	99.2%	–	103%	100%	104%	96.9%	110%	103%
Cc1ccc(N)cc1[As]=[As]c1cc(N)ccc1C (stereo unspecified)	-5.72% (active)	-90.7% (active)	–	73.2%	-72.2% (active)	-47.5% (active)	-98.7% (active)	–	-26.3% (active)	-43.9% (active)	-38% (active)	-43.7% (active)	-95.3% (active)	-90.6% (active)	-83.1% (active)	-90.8% (active)	-89% (active)	-99.6% (active)	-93.6% (active)	75.3%
CCCCCN(CCCCC)CC(O)c1ccc(C)c(Cl)c1 (stereo unspecified)	92.5%	105%	–	87%	96%	98%	92.4%	101%	78.5%	116%	99%	92.4%	102%	–	105%	92.2%	104%	90.9%	107%	94.3%
O=C(O)CC(Br)C(=O)CBr (stereo unspecified)	105%	103%	109%	98.2%	103%	104%	99.2%	–	104%	105%	–	113%	99.4%	106%	97.2%	109%	108%	93.5%	98.2%	106%
O=C(CF)N(O)c1ccc(/C=C/c2ccccc2)cc1	45.4%	82.9%	50.7%	9.04% (active)	43.2%	54.3%	35.6%	94.9%	-31.7% (active)	13.4%	13.5%	–	39.9%	82.6%	70.8%	40.8%	72.3%	–	44.9%	65.6%
CNC(=O)Oc1cc(C(C)C)ccc1Sc1ccc(C(C)C)cc1OC(=O)NC	25.6%	62.7%	64.3%	26.9%	–	79%	46.2%	72.4%	88.5%	40.4%	36.5%	15.8%	66.9%	95.7%	80.8%	–	4.24% (active)	52.1%	94.2%	80.1%
NS(=O)(=O)c1nc[nH]c1[N+](=O)[O-]	101%	102%	116%	108%	102%	105%	119%	111%	–	102%	106%	102%	105%	96.7%	105%	115%	115%	92.1%	96.7%	101%
NC(=O)SCC(=O)Nc1ccc([As](=O)(O)O)cc1	75.5%	122%	95.7%	111%	–	92.8%	44.4%	73.3%	113%	56.9%	59.3%	100%	83.4%	125%	99.8%	65.5%	98.5%	–	92%	–
c1ccc(-c2ccc3ccccc3[o+]2)cc1	101%	101%	97.4%	104%	96.8%	93.3%	93.4%	88.8%	109%	89.7%	92.4%	84.5%	96.6%	103%	90.5%	82.7%	101%	80.5%	–	89.4%
C=CCC1(CC)C(=O)NC(=S)NC1=O	95.5%	108%	110%	108%	115%	97.1%	101%	99.3%	110%	75.4%	100%	96.7%	100%	101%	110%	107%	103%	104%	106%	97.1%
CC(=O)[O][Hg][CH2]C1(C)COC(C)([CH2][Hg][O]C(C)=O)CO1 (stereo unspecified)	-30.8% (active)	–	–	69.2%	39%	71.1%	-96.2% (active)	63.2%	75.8%	74.4%	-65.3% (active)	9.98% (active)	50.7%	114%	123%	-81% (active)	-2.3% (active)	–	-100% (active)	103%
